PubChem BioAssay
Active and inactive are the calls of the source.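 How the source made its calls, unless noted: active means fluorescence slope higher than the sample average by over 3 SD (cut at about -0.22 in these data, passing the limit was not always enough); inactive means the rest.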

Tests used:
[1] = inhibitors of TNFa-induced NFkB p65 translocation, primary screen, imaging, HUVEC, MLSMR starter and 10KST1 sets (AID 438;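 active means inhibition above 20% together with a positive visual image hit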;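 further: compound added about 3h40 before a 20 min TNFalpha stimulation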;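 on inhibition: signal is the nuclear over cytoplasmic p65 intensity ratio per well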); details: HUVEC TNFa-induced p65 nuclear translocation; cell count: measured here: nuclei count (cytotoxicity indicator), at 2.08 µM; inhibition: at 2 µM, stronger effect = higher value, 0% TNFa-plus-vehicle, 100% no-TNFa wells
[2] = reduction of polyQ htt aggregates in cells – imaging, exon1htt(103Q)mCFP cells, high-content imaging, primary screen (AID 483;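 active means visual image review flags a hit and inhibition of aggregation exceeds 20%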;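 further: compound exposure lasted 3 days before fixation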;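 on nuclei count: percent of the per-plate median nuclei count of sample wells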); details: exon1htt(103Q)mCFP cell line, aggregate imaging, at 2 µM; inhibition of aggregation: stronger effect = higher value; nuclei count: measured here: cell count, toxicity
[3] = endothelial E-selectin expression blockers – imaging, HUVEC, immunofluorescence, MLSMR starter and 10KST1 sets, primary screen (AID 487;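 active means visually confirmed hit in the image check and inhibition above 20%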;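 on inhibition: signal is fraction of cell area covered by stained E-selectin grains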;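 on nuclei count: 100% = median nuclei count of all wells on the same plate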); details: HUVEC TNFalpha-induced E-selectin immunofluorescence imaging, at 2 µM; inhibition: stronger effect = higher value; nuclei count: measured here: cell number, toxicity
[4] = molecular target: Voltage-gated potassium channel subunit beta-2 (Rattus norvegicus) (UniProt P62483); experiment: inhibitors of rat Kvbeta2 reductase activity – biochemical, NADPH fluorescence, primary screen (AID 622); details: recombinant KvBeta, 4-cyanobenzaldehyde reduction, at 10 µM, stronger effect = higher value;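 further: slope of raw intensity against log time taken from 70 to 1610 s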
[5] = molecular target: Voltage-gated potassium channel subunit beta-2 (Rattus norvegicus) (UniProt P62483); experiment: enhancers of rat Kvbeta2 NADPH turnover – biochemical, NADPH fluorescence, primary screen (AID 623;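 active means NADPH fluorescence slope more negative than the mean of all samples by about 3 SD, 99.7% confidence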;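 further: fluorescence intensity change per second fitted from 20 to 320 s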); details: Recombinant KvBeta, NADPH fluorescence decrease slope, 10 min; at 10 µM; stronger effect = lower value
[6] = molecular target: Alpha-2C adrenergic receptor (Homo sapiens) (UniProt P18825); experiment: compounds altering alpha2C-coupled GIRK flux – cell-based, HEK293 alpha2C/GIRK1/2, thallium flux, primary screen (AID 624;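 active means fluorescence slope after compound addition differing from the mean of all screened samples at 99.7% confidence, in either direction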;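 further: slope of fluorescence ratio to pre-addition baseline per second over 15 to 24 s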); details: thallium flux BTC fluorescence, at 10 µM, actives lie on both sides
[7] = blockers of RIG-like receptor reporter activation – cell-based, Sendai virus stimulus, luciferase, 10K MLSCN set, TLR/RLR signaling modifier project, primary screen (AID 602276;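 active means inhibition at or above 50% at 10 µM; inactive means inhibition below 50%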;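 further: firefly luciferase from ISG56 promoter only with Renilla not read in this screen; 0% = Sendai virus plus DMSO and 100% = medium plus DMSO without virus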); details: HEK293 RL24 IRF3 luciferase reporter, at 10 µM, stronger effect = higher value
[8] = TLR3 IRF3 reporter activation blockers – cell-based, poly I:C stimulus, luciferase, 10K MLSCN set, primary screen (AID 602277;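 active means inhibition of the reporter signal at or above 50%; inactive means inhibition below 50%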); details: HEK293-TLR3 RL24 IRF3 luciferase reporter, at 10 µM, stronger effect = higher value

Chain of Voltage-gated potassium channel subunit beta-2 (Rattus norvegicus) (P62483 whole entry, looked up): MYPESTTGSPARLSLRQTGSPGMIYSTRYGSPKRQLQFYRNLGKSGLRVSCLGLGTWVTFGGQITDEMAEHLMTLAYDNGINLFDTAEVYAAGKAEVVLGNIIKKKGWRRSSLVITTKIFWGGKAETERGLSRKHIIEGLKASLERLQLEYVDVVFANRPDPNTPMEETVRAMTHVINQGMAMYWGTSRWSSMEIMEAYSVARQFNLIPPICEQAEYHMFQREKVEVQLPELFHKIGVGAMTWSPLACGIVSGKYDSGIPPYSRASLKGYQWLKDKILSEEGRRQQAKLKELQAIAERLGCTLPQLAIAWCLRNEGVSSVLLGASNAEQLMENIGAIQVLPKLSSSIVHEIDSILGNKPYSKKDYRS
Chain of Alpha-2C adrenergic receptor (Homo sapiens) (P18825 whole entry, looked up): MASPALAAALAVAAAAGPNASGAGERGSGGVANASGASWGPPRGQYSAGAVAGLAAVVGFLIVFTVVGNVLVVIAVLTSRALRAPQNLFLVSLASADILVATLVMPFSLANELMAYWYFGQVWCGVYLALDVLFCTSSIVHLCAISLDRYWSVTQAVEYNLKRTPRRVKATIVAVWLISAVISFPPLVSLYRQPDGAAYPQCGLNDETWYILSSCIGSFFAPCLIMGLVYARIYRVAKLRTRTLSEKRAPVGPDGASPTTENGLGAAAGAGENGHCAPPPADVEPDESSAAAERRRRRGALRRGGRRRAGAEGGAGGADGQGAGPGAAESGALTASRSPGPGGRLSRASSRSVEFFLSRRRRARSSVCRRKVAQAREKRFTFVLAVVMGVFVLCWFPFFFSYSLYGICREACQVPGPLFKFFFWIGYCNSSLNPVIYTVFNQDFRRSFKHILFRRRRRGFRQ

Row | Structure (SMILES) | cell count [1] | inhibition [1] | inhibition of aggregation [2] | nuclei count [2] | inhibition [3] | nuclei count [3] | fluorescence slope [4] | NADPH fluorescence slope [5] | slope [6] | inhibition [7] | inhibition [8]
1 | O=c1c2ccccc2nc(SCc2cn3ccsc3n2)n1-c1ccc(F)cc1 | 607 | 6.1% (inactive) | 9% (inactive) | 103% | 59.6% (active) | 71.6% | -0.626 (inactive) | 1.8e-05 (inactive) | 0.00521 (inactive) | 23.9% (inactive) | 22.8% (inactive)
2 | CCc1ccccc1NC(=O)C(C#N)Cc1cccnc1 (centres undefined) | 575 | -1.5% (inactive) | 2.2% (inactive) | 100% | -21.3% (inactive) | 104% | -0.51 (inactive) | -9e-07 (inactive) | 0.00548 (inactive) | -6.51% (inactive) | 19% (inactive)
3 | Cc1[nH]nc2c1C(C1CC=CCC1)C(C#N)=C(N)O2 (centres undefined) | 424 | 6.7% (inactive) | -6.7% (inactive) | 99.5% | -127% (inactive) | 117% | -0.459 (inactive) | 8.5e-06 (inactive) | 0.00356 (inactive) | -0.754% (inactive) | 40.2% (inactive)
4 | Cc1ccc(CNC(=O)C2CCN(S(=O)(=O)c3cccs3)CC2)o1 | 296 | -3.4% (inactive) | 11.2% (inactive) | 76.7% | -23.9% (inactive) | 103% | -0.617 (inactive) | -3.4e-05 (inactive) | 0.00605 (inactive) | 7.81% (inactive) | 5.31% (inactive)
5 | O=C(c1ccc(Cl)cc1)N1CCCOC1 | 784 | -9.7% (inactive) | -49% (inactive) | 99.2% | -84.3% (inactive) | 111% | -0.32 (inactive) | -4.9e-05 (inactive) | 0.00521 (inactive) | 10.5% (inactive) | 18.6% (inactive)
6 | Cc1c(N=C2SCC(=O)N2c2c(C)n(C)n(-c3ccccc3)c2=O)c(=O)n(-c2ccccc2)n1C | 592 | 4.1% (inactive) | -7.8% (inactive) | 113% | -66.8% (inactive) | 116% | -0.482 (inactive) | -3e-05 (inactive) | 0.00551 (inactive) | 2.44% (inactive) | 13.3% (inactive)
7 | COc1ccccc1-c1cc2nc(C)c(CCC(=O)NCc3ccco3)c(C)n2n1 | 688 | -7.7% (inactive) | -15.4% (inactive) | 115% | -41.8% (inactive) | 111% | -0.587 (inactive) | -4.5e-05 (inactive) | 0.00963 (inactive) | 18.9% (inactive) | 16.6% (inactive)
8 | Cc1c(C)c2ccc(OC3CCCCC3=O)cc2oc1=O (centres undefined) | 573 | -9.2% (inactive) | -0.8% (inactive) | 120% | 38.5% (inactive) | 134% | -0.175 (inactive) | -2e-05 (inactive) | 0.0054 (inactive) | -2.48% (inactive) | -14.3% (inactive)
9 | CCCCn1c(SCC(=O)OCC)nc2c1c(=O)[nH]c(=O)n2C | 611 | -0.3% (inactive) | 5.2% (inactive) | 97.5% | 7.7% (inactive) | 84.3% | -0.499 (inactive) | -2.6e-05 (inactive) | 0.00682 (inactive) | 13.7% (inactive) | 21.6% (inactive)
